This note sets out measurements from PubChem BioAssay (NCATS).

Experiment [1] deals with Lysosomal acid glucosylceramidase (Homo sapiens) (UniProt P04062). The experiment is described as follows: Glucocerebrosidase-p2 (AID 348; in the data active means potency below about 10 µM; further: potency means the concentration at half of the fitted maximal effect). Particulars: purified GBA, blue fluorogenic substrate, 40 min. The method, boiled down: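 Normal human glucocerebrosidase (0.2 nM) with blue fluorogenic substrate (80 uM final) in citrate/phosphate pH 5.9 with 10mM sodium taurocholate, 0.01% tween-20; 40 min RT, NaOH/glycine stop; fluorescence Ex 365/Em 440; AC50 from a titration from 0.6 nM upwards.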
Sequence of Lysosomal acid glucosylceramidase (Homo sapiens) (P04062 whole entry, looked up): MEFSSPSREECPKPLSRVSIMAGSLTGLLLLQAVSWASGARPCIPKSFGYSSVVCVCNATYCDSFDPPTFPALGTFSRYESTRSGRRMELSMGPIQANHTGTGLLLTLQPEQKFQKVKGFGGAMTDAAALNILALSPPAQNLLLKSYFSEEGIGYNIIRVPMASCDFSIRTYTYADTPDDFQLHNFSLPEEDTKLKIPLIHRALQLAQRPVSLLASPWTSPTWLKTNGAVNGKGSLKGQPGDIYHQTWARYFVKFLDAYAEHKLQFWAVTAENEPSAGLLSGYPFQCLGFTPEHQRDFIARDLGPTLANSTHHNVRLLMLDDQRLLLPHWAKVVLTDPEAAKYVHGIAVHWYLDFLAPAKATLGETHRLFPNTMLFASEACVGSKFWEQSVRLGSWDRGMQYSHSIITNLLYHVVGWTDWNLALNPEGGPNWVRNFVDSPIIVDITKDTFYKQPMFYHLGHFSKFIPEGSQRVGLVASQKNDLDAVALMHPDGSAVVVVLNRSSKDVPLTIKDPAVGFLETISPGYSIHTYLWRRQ

The target of experiment [2] is Cytochrome P450 1A2 (Homo sapiens) (UniProt P05177). Briefly: p450-cyp1a2 (AID 410; calls by dose curve; further: potency means the concentration at half of the fitted maximal effect). The gist of the method:
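20nM CYP1A2, 100uM Luciferin-ME (=Km), 100mM KPO4; cpd 10 min RT; +NADPH regen, 60 min RT; stop/detect 20 min; luminescence. Normalized to furafylline 57 uM = full inhibition.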

Experiment [3] can be described thus: NFAT Signaling Pathway (AID 444).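 Further: carbachol stimulus at about its EC50 of 1 µM final; on the % scale 0 is the no-effect control and ±100 the full control effect.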 The note with it: Jurkat NFAT-bla M1, carbachol, beta-lactamase ratio, 5 h; at 7.69 µM (top of the series) unless noted. The method, boiled down:
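Read-out: CCF4 FRET ratio (460 nm/530 nm) after 1 h RT dye loading, used for %activity and AC50 from titration series. Cells: Jurkat NFAT-β-lactamase/M1 line, treated with compound plus 1 uM carbachol for 5 h, 37 °C.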

Experiment [4] deals with Glucocorticoid receptor (Homo sapiens) (UniProt P04150). The experiment is described as follows: GR-GFP Redistribution (AID 450;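 active means compounds whose dose series gives a full or clear partial fitted curve of increased nuclear translocation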; further: potency means the concentration at half of the fitted maximal effect). The note with it: U2OS GR-GFP nuclear translocation, laser cytometry, 2 h.
Sequence of Glucocorticoid receptor (Homo sapiens) (P04150 whole entry, looked up, the tested form may be a part): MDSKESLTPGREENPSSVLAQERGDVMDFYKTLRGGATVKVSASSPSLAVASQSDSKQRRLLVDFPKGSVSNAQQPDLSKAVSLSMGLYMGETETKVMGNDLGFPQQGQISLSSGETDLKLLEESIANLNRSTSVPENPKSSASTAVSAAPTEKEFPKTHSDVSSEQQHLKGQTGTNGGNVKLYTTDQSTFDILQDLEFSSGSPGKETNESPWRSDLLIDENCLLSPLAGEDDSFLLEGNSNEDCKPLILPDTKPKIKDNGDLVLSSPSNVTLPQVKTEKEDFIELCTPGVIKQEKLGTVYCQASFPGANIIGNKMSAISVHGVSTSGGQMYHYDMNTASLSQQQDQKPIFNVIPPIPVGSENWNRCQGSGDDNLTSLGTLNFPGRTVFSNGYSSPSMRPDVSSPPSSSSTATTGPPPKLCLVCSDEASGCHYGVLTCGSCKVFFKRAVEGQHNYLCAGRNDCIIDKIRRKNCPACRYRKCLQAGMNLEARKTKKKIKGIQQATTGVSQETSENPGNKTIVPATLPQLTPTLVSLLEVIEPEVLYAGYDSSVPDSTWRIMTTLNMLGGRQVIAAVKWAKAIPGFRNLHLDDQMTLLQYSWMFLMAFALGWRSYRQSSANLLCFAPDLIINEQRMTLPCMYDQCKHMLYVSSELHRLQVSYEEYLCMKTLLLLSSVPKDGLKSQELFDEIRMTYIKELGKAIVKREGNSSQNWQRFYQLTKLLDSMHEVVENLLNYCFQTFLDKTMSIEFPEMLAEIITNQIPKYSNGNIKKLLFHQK
For experiment [5] the target is unchanged. Briefly: GR-EFC Redistribution (AID 451; calls by dose curve; further: potency means the concentration at half of the fitted maximal effect). The note with it: CHO-K1 GR-EFC translocation, beta-gal luminescence, 2 h. The method, boiled down: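 Translocation of GR-ED fusion to nuclear EA restores b-gal, read by luminescence after 1 h room-temperature detection. Engineered CHO-K1 biosensor cells, 1,000/well, exposed 2 h at 37 C to titrations up to 46 uM final.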

Experiment [6] concerns the target Mitogen-activated protein kinase 10 (Mus musculus) (UniProt Q61831). The experiment is described as follows: JNK3 AlphaScreen Assay (AID 530).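 Further: kinase came from lysate of stimulated human HepG2 cells; signal reports phosphorylation of biotinylated GST-cJun 1-79 at Ser73 with 10 µM ATP; on the % scale 0 is the no-effect control and ±100 the full control effect.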 The gist of the method: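 Kinase buffer: 20 mM Tris-HCl pH 7.6, 10 mM MgCl2, 1 mM DTT, 0.1 mM Na3VO4, 0.01% Tween-20; ATP 10 uM. Substrate biotin-GST-cJun(1-79), enzyme from activated HepG2 lysates. Detection by Ser73 phospho-antibody AlphaScreen.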
Background: Alpha assays give light when donor and acceptor beads are brought close together.

Experiment [7] has as its target Cytochrome P450 3A4 (Homo sapiens) (UniProt P08684). The experiment is described as follows: qHTS Assay for Activators of Cytochrome P450 3A4 (AID 885; active means well fitted curve in the direction sought with a large enough effect; an effect the other way counts as inactive or inconclusive; further: nearly all actives have a fitted effect of over 65% in size). The gist of the method:
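Luminescent readout of luciferin formed from 25 uM Luciferin-PPXE (KM level) by 20 nM CYP3A4 in 200 mM KPO4, with 60 min NADPH-driven reaction at room temperature after 10 min compound exposure. Ketoconazole (57 uM) defined 100% inhibition.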

A short description of experiment [8]: qHTS Assay for Identification of Small Molecule Agonists for Hypoxia Response Element Signaling Pathway (AID 914; active means well fitted activation curve with a large enough effect in the signal ratio, with a control signal flat, not every such curve was filed as active; the % refers to the signal ratio; further: potency means the concentration at half of the fitted maximal effect; on activation: % of control where 0% means no effect). The note with it: ME-180 HRE-bla reporter, beta-lactamase ratio, CoCl2, 17 h; activation: stronger effect = higher value. The method, boiled down:
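AC50 values come from titration-series %Activity, taken as the 460/530nm ratio of CCF4 fluorescence (excitation 405nm). CellSensor HRE-bla ME-180 cells were treated 17 hours at 37 C with compound plus an EC50 level of CoCl2.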
A general note: qHTS replaces the single test concentration by a dilution series.

For experiment [9], the target named is Dual specificity protein kinase CLK4 (Homo sapiens) (UniProt Q9HAZ1). Briefly: qHTS Assay for Inhibitors of CDC-like Kinase 4 (Kinase-Glo Assay) (AID 1770; active means well fitted curve in the direction sought with a large enough effect; an effect the other way counts as inactive or inconclusive; further: on the % scale 0 is the no-effect control and ±100 the full control effect; nearly all actives have a fitted effect of over 65% in size). The gist of the method: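 Substrate mix (RS peptide 100 uM, ATP 1 uM) dispensed, compound pinned in, then Clk4 added to 25 nM final. Incubated 4.5 h at RT; Kinase-Glo reagent added, luminescence read after 5 min.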
Sequence of Dual specificity protein kinase CLK4 (Homo sapiens) (Q9HAZ1 whole entry, looked up): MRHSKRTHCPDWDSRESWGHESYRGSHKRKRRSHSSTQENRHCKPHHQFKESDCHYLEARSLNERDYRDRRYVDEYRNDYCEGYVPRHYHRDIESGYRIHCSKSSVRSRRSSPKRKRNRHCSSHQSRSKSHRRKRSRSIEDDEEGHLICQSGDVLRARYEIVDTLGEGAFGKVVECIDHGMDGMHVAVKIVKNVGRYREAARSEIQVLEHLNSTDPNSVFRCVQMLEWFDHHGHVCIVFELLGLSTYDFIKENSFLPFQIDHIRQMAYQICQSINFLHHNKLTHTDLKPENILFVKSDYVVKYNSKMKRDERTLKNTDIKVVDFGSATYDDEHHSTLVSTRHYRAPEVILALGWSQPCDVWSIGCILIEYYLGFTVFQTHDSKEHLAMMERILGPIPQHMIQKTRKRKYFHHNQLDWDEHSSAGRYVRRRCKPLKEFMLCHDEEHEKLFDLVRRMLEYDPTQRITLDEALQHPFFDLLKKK

Experiment [10] shares this target. The experiment is described as follows: qHTS Assay for Inhibitors of CDC-like Kinase 4 (ADP-Glo Assay) (AID 1771; active means well fitted curve in the direction sought with a large enough effect; an effect the other way counts as inactive or inconclusive; further: on the % scale 0 is the no-effect control and ±100 the full control effect; nearly all actives have a fitted effect of over 70% in size). The gist of the method:
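25 nM Clk4, 100 uM RS peptide, 1 uM ATP (final); 2 mM MgCl2, 0.5 mM EGTA, 2.5 mM DTT, 0.01% Triton X-100; 1 hr RT. ADP-Glo readout: ATP depletion 45 min, conversion/luciferase 30 min, luminescence.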

For experiment [11] the target is unchanged. Briefly: qHTS Assay for Inhibitors of CDC-like Kinase 4 (ADP-FP Assay) (AID 1795; active means well fitted curve in the direction sought with a large enough effect; an effect the other way counts as inactive or inconclusive;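 further: recombinant human CLK4 phosphorylating RS repeat peptide at 1 µM ATP; on the % scale 0 is the no-effect control and ±100 the full control effect; nearly all actives have a fitted effect of over 60% in size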). The gist of the method:
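Clk4 6.25 nM; RS peptide 100 uM; ATP 1 uM; 25 mM Tris pH 7.5, 10 mM MgCl2; 1 h reaction. ADP detected via antibody/orange tracer FP displacement; TG003 positive control.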

Experiment [12] concerns the target Ubiquitin carboxyl-terminal hydrolase 1 (Homo sapiens) (UniProt O94782). The experiment is described as follows: Inhibitors of USP1/UAF1: Pilot qHTS (AID 504865; active means well fitted curve in the direction sought with a large enough effect; an effect the other way counts as inactive or inconclusive;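 further: rhodamine fluorescence freed from ubiquitin-rhodamine substrate followed over time; top concentration of the series differs between compounds; on the % scale 0 is the no-effect control and ±100 the full control effect; nearly all actives have a fitted effect of over 35% in size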). The method, boiled down:
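In 50mM HEPES pH 7.8 containing 0.5mM EDTA, 1mM TCEP, 0.1 mg/ml BSA and 0.01% Tween-20, 1nM USP1/UAF1 is exposed to compound for 15 min, then Ub-Rho (150nM final) is added and fluorescence is read over time.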

Experiment [13] in a line: Primary qHTS for small molecule stabilizers of the endoplasmic reticulum resident proteome: Secreted ER Calcium Modulated Protein (SERCaMP) assay (AID 1508630; active means well fitted curve in the direction sought with a large enough effect; an effect the other way counts as inactive or inconclusive; further: on the % scale 0 is the no-effect control and ±100 the full control effect). The gist of the method:
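The SH-SY5Y reporter protocol was run at 3 concentrations up to 38.3 uM (primary) or 11 concentrations (follow-up): 16 h compound, 100 nM thapsigargin for 4 h, then extracellular luciferase luminescence.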

The nature of experiment [14]: AP1 Signaling Pathway (AID 357).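 Further: ME-180 reporter cells stimulated with EGF at its EC50 level; on the % scale 0 is the no-effect control and ±100 the full control effect.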 Particulars: ME-180 AP-1-bla reporter, EGF-induced, beta-lactamase ratio, 5 h; at 7.69 µM (top of the series) unless noted. The method, boiled down:
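In this screen, ME-180 cells in Opti-MEM with 0.5% dialyzed FBS received EC50 EGF and compound titrations for 5 h. AP-1 reporter beta-lactamase was detected via CCF4 ratio, giving AC50 for positive and negative modulators.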

Experiment [15] in a line: Stat Signaling Pathway (AID 446). Particulars: ME-180 (cervical carcinoma) SIE beta-lactamase reporter, IL-6 stimulated, 5 h; at 7.69 µM (top of the series) unless noted. The gist of the method: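 FRET read-out (405 nm excitation, 460/530 nm emission) of a beta-lactamase reporter under a STAT-inducible element in ME-180 cervical carcinoma cells. Cells with compound receive 40 pM IL-6 for 5 h. Values are normalised to AC90 stimulation and AC90 JAK-inhibitor controls.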

The target in experiment [16] is 3',5'-cyclic-AMP phosphodiesterase 4B (Homo sapiens) (UniProt Q07343). Briefly: qHTS Assay for Inhibitors of PDE-IV (AID 607; active means well fitted activation curve with a large enough effect in the main read-out, with a control signal flat, not every such curve was filed as active; further: % of control where 0% means no effect). The method, boiled down: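 Cell-based read-out of cAMP via a modified cyclic nucleotide-gated channel and membrane potential dye (535/590 nm) in HEK293 cells expressing PDE4 endogenously. Compounds tested up to 22.9 uM final; 100 uM RO 20-1724 reference.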
Sequence of 3',5'-cyclic-AMP phosphodiesterase 4B (Homo sapiens) (Q07343 whole entry, looked up): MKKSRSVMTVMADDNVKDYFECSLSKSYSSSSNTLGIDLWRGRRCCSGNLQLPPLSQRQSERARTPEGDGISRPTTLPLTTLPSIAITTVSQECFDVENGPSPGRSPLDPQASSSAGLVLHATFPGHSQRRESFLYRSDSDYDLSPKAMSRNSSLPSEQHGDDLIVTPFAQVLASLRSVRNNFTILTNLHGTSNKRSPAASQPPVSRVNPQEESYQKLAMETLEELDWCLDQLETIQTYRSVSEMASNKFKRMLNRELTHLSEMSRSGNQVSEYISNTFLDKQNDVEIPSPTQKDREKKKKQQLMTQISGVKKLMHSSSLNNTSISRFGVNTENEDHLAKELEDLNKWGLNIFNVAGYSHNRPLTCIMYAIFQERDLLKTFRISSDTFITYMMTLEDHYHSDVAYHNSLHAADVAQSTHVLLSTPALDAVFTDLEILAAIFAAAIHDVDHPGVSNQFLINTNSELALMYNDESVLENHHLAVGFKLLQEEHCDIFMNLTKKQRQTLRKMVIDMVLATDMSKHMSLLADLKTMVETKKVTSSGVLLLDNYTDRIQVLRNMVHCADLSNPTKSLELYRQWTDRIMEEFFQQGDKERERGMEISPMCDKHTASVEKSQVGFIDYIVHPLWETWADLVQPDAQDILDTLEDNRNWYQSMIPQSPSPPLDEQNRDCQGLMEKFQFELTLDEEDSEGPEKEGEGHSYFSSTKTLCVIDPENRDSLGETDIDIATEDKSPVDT

Experiment [17] has as its target Cytochrome P450 2C9 (Homo sapiens) (UniProt P11712). Briefly: qHTS Assay for Inhibitors and Substrates of Cytochrome P450 2C9 (AID 883; active means well fitted curve in the direction sought with a large enough effect; an effect the other way counts as inactive or inconclusive; further: on the % scale 0 is the no-effect control and ±100 the full control effect; nearly all actives have a fitted effect of over 60% in size). The method, boiled down: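 Turnover of Luciferin-H (100uM, KM) by 10nM human CYP2C9 was measured over 60 min at 37C with NADPH regeneration; inhibitors and some substrates reduce luminescence. Data normalized to sulphaphenazole 57uM.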

Experiment [18] can be described thus: qHTS Assay for Lipid Storage Modulators (AID 1519; calls by dose curve). The note with it: Drosophila S3 cells, BODIPY lipid droplet/cell ratio, laser cytometry, cells loaded with oleic acid; for activity change, negative = inhibition: at 57.5 µM (top of the series). The method, boiled down: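 Cells seeded at 5,000 per well were treated with compounds over a concentration series and loaded with oleic acid (400 uM, as added). Lipid droplet fluorescence (488 nm excitation, 500-530 nm channel) was read by laser-scanning cytometry and normalized to 20 uM Triacsin C.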

Experiment [19] addresses Cytochrome P450 3A4 (Homo sapiens) (UniProt P08684). Briefly: qHTS Assay for Inhibitors and Substrates of Cytochrome P450 3A4 (AID 884; active means well fitted curve in the direction sought with a large enough effect; an effect the other way counts as inactive or inconclusive; further: on the % scale 0 is the no-effect control and ±100 the full control effect; nearly all actives have a fitted effect of over 50% in size). The gist of the method:
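Luminescent readout of luciferin produced by CYP3A4 (20 nM) dealkylation of Luciferin-PPXE, 25 uM (its KM). NADPH-driven reaction ran 60 min at RT after 10 min compound preincubation; data scaled to 57 uM ketoconazole as 100% inhibition.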

Where [20] appears, read: measured here: cell count channel max response.
The mark [21] stands for this setting: measured here: lipid channel max response.

Inconclusive results are not listed. Activity calls are given as the source filed them. Unless noted, the call rests on the fitted dose curve; in most records, active means well fitted curve in either direction with a large enough effect (not every such curve was filed as active); inconclusive means small, poorly fitted or top-dose-only effect, or another doubt; inactive means flat fitted curve, though single readings scatter.

Sequence of Cytochrome P450 1A2 (Homo sapiens) (P05177 whole entry, looked up): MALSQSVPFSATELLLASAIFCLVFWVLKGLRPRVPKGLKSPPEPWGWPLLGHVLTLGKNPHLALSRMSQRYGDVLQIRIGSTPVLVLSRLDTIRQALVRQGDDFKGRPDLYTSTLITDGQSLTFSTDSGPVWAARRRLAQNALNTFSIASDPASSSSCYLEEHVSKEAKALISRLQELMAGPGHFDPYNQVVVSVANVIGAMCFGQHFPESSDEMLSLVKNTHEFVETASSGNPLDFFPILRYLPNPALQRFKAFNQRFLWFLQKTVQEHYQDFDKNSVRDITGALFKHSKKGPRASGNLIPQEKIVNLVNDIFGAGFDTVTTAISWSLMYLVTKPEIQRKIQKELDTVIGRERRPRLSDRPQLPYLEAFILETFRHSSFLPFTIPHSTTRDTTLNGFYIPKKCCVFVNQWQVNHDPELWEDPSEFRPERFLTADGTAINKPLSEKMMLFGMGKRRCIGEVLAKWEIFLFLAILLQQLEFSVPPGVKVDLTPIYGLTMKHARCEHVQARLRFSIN
Sequence of Cytochrome P450 2C9 (Homo sapiens) (P11712 whole entry, looked up): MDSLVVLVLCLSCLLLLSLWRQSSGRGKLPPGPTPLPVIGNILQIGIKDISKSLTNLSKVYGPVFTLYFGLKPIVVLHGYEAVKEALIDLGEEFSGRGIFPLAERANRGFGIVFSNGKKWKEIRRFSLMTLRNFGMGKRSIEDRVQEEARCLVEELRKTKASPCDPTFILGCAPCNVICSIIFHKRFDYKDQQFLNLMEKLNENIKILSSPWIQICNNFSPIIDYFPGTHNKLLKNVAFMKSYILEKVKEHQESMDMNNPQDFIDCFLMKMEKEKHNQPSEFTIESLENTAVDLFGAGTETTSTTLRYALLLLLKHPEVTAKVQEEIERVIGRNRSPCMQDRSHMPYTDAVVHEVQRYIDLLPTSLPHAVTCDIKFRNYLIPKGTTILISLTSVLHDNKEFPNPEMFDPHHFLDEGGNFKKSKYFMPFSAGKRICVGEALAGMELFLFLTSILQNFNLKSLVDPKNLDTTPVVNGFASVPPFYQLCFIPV
Sequence of Cytochrome P450 3A4 (Homo sapiens) (P08684 whole entry, looked up): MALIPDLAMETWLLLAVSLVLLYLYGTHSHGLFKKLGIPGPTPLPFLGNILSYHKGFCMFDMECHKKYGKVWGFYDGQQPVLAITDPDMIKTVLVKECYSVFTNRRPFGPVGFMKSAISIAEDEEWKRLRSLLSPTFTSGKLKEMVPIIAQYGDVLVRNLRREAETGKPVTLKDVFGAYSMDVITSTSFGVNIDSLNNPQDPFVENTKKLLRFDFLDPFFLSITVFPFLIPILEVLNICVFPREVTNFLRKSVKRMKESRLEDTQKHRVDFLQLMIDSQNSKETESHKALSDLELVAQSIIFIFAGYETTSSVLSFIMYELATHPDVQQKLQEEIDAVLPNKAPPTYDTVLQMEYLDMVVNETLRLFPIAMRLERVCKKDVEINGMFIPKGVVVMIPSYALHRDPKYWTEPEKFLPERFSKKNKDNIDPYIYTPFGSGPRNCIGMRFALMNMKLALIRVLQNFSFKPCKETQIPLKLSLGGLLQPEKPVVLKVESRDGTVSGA
Sequence of Ubiquitin carboxyl-terminal hydrolase 1 (Homo sapiens) (O94782 whole entry, looked up): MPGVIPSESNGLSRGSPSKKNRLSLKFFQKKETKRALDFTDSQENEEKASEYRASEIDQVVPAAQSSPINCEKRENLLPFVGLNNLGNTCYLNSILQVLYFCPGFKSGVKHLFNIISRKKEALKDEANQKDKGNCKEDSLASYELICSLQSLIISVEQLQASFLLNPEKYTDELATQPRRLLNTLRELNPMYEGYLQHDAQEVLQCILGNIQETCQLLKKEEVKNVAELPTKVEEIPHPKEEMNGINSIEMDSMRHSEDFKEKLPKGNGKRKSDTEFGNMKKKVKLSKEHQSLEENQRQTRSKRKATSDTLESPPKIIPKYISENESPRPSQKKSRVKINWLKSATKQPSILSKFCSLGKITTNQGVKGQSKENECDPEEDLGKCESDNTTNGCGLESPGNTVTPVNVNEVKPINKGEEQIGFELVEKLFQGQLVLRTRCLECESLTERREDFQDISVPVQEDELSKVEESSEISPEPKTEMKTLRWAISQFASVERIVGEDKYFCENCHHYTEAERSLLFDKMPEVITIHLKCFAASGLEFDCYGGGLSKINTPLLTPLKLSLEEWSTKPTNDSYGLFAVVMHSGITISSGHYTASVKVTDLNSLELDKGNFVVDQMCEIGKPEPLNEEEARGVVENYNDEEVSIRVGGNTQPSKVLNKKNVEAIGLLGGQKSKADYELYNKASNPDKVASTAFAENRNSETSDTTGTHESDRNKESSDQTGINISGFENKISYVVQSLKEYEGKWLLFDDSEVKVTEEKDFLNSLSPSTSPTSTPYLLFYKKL

Take `COc1ncc2nc(-c3cccs3)c(=O)n(CCc3ccccc3)c2n1`: the Potency was > 11.4 µM (inactive) in experiment [1]; 1.26 µM (active) in experiment [2]; > 9.22 µM (inactive) in experiment [4]; > 46 µM (inactive) in [5]; 3.16 µM (active) in [8]. Further, in [3], the activity change, negative = inhibition was 11.4% (inactive). Further, the molecule was called inactive in [6]. The Potency result in [7], in experiment [9], in experiment [10], in [11], in experiment [12] and in [13] was “inactive” in each case.
With `COc1ccc(C(=O)N2CCC3(CC2)CN(C(=O)Nc2ccccc2)C3)cc1`, the Potency in [1] was > 11.4 µM (inactive); in experiment [2], 25.1 µM (active); in experiment [5], > 46 µM (inactive). The activity change, negative = inhibition in experiment [14] is -1.19% (inactive); in experiment [3], 22.2% (inactive). Moreover, the activity, negative = inhibition in experiment [15] was -10.2% (inactive). Moreover, the molecule was called inactive in [6]. The Potency result in experiment [16] and in [13] was “inactive” each time.
For `CN(C)C(=O)c1ccc(-c2ccc3ncnc(N4CCC(C(=O)O)CC4)c3c2)cc1`, the activity change, negative = inhibition was 0.539% (inactive) in experiment [14], 7.54% (inactive) in experiment [3] and 37.2% [at 2.29 µM] (inactive) in experiment [17]. The activity, negative = inhibition in [15] is -4.54% (inactive). The Potency in [4] and in experiment [5] was > 46 µM (inactive) throughout. Besides, the outcome in experiment [6] was inactive. In addition, the Potency entry in experiment [16], in experiment [11], in experiment [12] and in [13] was “inactive” each time. Moreover, in experiment [8], the activation was -0.026% (inactive).
With `CC(C)NC(=O)N1CCC2(CC1)CCN(C(=O)c1cc(C(F)(F)F)cc(C(F)(F)F)c1)CC2`, the activity change, negative = inhibition in [14] is -12% (inactive); in [3], 25.7% (inactive); in experiment [18], -0.11% (inactive). Further, the Potency result in experiment [2], in [16], in experiment [17] and in experiment [13] was “inactive” in each case. In experiment [15], the activity, negative = inhibition is -9.32% (inactive). The Potency in experiment [5] was > 46 µM (inactive). In [6], the molecule was called inactive. Also, in experiment [8], the activation is 9.62% (inactive). Also, the max response is -8.79% in experiment [18] (setting [20]) and -7.75% in [18] (setting [21]).
In the case of `O=C(c1ccco1)N1CCC2(CC1)CCN(c1cccc(-c3ccccc3)c1)CC2`, the activity change, negative = inhibition in [14] is 8.59% (inactive); in [3], -13.9% (inactive); in experiment [18], 5.77% (inactive). Further, the results for the Potency in [2] and in [5] were 15.8 µM (active) and > 46 µM (inactive), respectively. In addition, the activity, negative = inhibition in experiment [15] was -16.1% (inactive). Further, the Potency entry in experiment [16] and in experiment [13] was “inactive” throughout. The max response in experiment [18] (setting [20]) is -0.036%; in experiment [18] (setting [21]) it was 9.11%.
For the molecule `COCC(=O)N1CCC[C@@]2(CCN(C(=O)Nc3ccc(OC)cc3)C2)C1`, the activity change, negative = inhibition was -7.62% (inactive) in [14], 11.4% (inactive) in [3] and 0.357% (inactive) in experiment [18]. The Potency entry in experiment [2], in experiment [16] and in experiment [13] was “inactive” each time. For the same molecule, the activity, negative = inhibition in experiment [15] is 6.35% (inactive). Also, the Potency in experiment [5] is > 46 µM (inactive). In addition, in experiment [6], the call was inactive. The max response in experiment [18] (setting [20]) stood at 1.93%; in experiment [18] (setting [21]) it was 5.76%.
In the case of `COC(=O)N1CCC2(CC1)CCN(c1ccccc1)CC2`, the activity change, negative = inhibition in experiment [14] is 8.46% (inactive); in [3] it was 7.28% (inactive); in experiment [18], 0.493% (inactive). The Potency result in experiment [2], in experiment [16], in experiment [19] and in experiment [13] was “inactive” in each case. Besides, the activity, negative = inhibition in experiment [15] is 7.52% (inactive). In experiment [5], the Potency was > 46 µM (inactive). The result in experiment [6] was inactive. Also, in experiment [8], the activation was 0.0011% (inactive). For the same molecule, the max response in experiment [18] (setting [20]) turned out to be 3.31%; in experiment [18] (setting [21]), 7.38%.
